High-throughput results from PubChem.
Most compounds without a hit are left out; they make up all but 19% or so of the library.
KB-3-1 cytotox: kills parental KB-3-1 adenocarcinoma cells. KB-3-1 viability, CellTiter-Glo ATP luminescence, 72 h. Potency, µM (top dose mostly 46.1 µM), actives largely listed as cytotoxic. hit rate 1.4% among 400,000; also: nearly all actives have a fitted effect of over 60% in size
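Here the drug-naive KB-3-1 line serves as comparator for MDR sub-line selectivity; cells received compound titrations, 72 h at 37 °C, then CellTiter-Glo readout.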
TDP1 cell noCPT: qHTS for Inhibitors of human tyrosyl-DNA phosphodiesterase 1 (TDP1): qHTS in cells in absence of CPT. DT40 Tdp1-/- hTDP1 cells, no CPT, ATP luminescence, 48 h. Potency, µM (highest dose often 46.2 µM), for the others: at the top dose activity change, negative = growth inhibition, actives largely listed as inhibitors. hit rate 15% among 420,000; also: nearly all actives have a fitted effect of over 55% in size
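Camptothecin absent (DMSO only). Human TDP1-complemented DT40 knockout cells, 400 cells/well, 37 °C for minimum 48 hr; ATP measured via CellTiter-Glo, 30 min dark incubation, luminescence.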
HT1080 IDH1KD tx: HT-1080 IDH1 knockdown cell toxicity (counter line) | hit rate 2% among 360,000 | HT-1080 IDH1 knockdown viability, ATP luminescence, 48 h | Potency, µM (top dose mostly 46.1 µM), for inactives: at the highest dose activity, negative = toxicity, usual class: cytotoxic;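 also: 0% = DMSO wells and -100% = cell-free medium wells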
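IDH1KD HT-1080 cells, 750/well, RPMI + 5% FBS; compound pinned after 2 h settling; 48 h, 37 °C; CellTiter-Glo luminescence; % activity normalised to DMSO and no-cell wells; curves fitted, classed by r2 and efficacy.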
DT40 TDP1 CPT: DT40-hTDP1 cell growth loss with CPT; chicken DT40 Tdp1-/-;hTDP1 cells + 20 nM CPT, ATP luminescence, 48 h; hit rate 12% among 420,000; AID 686979; Potency, µM (highest dose often 46.2 µM), for inactives: top-dose activity change, negative = growth inhibition, usual class: inhibitors; also: nearly all actives have a fitted effect of over 55% in size
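Cell growth measured by CellTiter-Glo luminescence after a minimum 48 h, 37 C compound exposure with 20 nM CPT in Tdp1-knockout DT40 cells stably expressing hTDP1, seeded 400/well; qHTS titration format.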
HT1080-NT tox: kills 2HG-producing HT-1080-NT fibrosarcoma cells | HT-1080-NT fibrosarcoma viability, CellTiter-Glo ATP luminescence, 48 h | Potency, µM (titrated, usually from 46.1 µM), inactives show top-dose activity, negative = less viability, actives largely listed as cytotoxic | hit rate 1.6% among 360,000 | AID 686970;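 also: NT is the 2HG producing partner of a matched IDH1 knockdown line; 0% = DMSO-treated cells and -100% = media-only wells without cells; nearly all actives have a fitted effect of over 55% in size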
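Viability by CellTiter-Glo luminescence after 48 h compound exposure at 37C of HT-1080-NT cells (750/well, RPMI, 5% FBS). % activity scaled between DMSO wells and medium-only wells, then curve-fitted and categorized by curve class.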
KB-V1 MDR tox: kills drug-selected multidrug resistant KB-V1 cells | KB-V1 MDR cells viability, CellTiter-Glo, 72 h | Potency, µM (titrated, usually from 46.1 µM), actives largely listed as cytotoxic | hit rate 3.4% among 400,000 | AID 1347076; also: nearly all actives have a fitted effect of over 60% in size
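Drug-selected KB-V1 cells, grown in DMEM lacking phenol red with 10% FBS, receive compound titrations; after three days at 37 degrees C, surviving cell ATP is quantified by CellTiter-Glo luminescence and responses normalized and curve-fitted.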
Active calls of the source: *; i = inactive; ? = inconclusive; nt = no result given; ! = not active in a repeat; [ ] = remark or other dose. Calls follow the shape of the dose curve; as a rule, active = well fitted curve in the direction sought with a large enough effect; inconclusive = small, poorly fitted or top-dose-only effect, or another doubt; inactive = no such curve, though single readings can be large; an effect the other way counts as inactive or inconclusive. Unless noted, % is scaled to controls: 0 for no effect and ±100 for the full control effect; potency is read from the fitted curve at half-maximal effect.

SMILES | KB-3-1 cytotox | TDP1 cell noCPT | HT1080 IDH1KD tx | DT40 TDP1 CPT | HT1080-NT tox | KB-V1 MDR tox
CCCn1nc(NC(=O)C2CCCO2)c2cc3cccc(C)c3nc21 (centres undefined) | i | 14.6µM* | -3.1% | -26.3% | -3.1% | i
CC(=O)N1CCc2cc(S(=O)(=O)NC(C(=O)Nc3ccc4c(c3)OCCO4)C(C)C)ccc21 (centres undefined) | i | -11.1% | -6.5% | -1.2% | -1.5% | i
O=C(c1ccccc1Cl)N1c2ncnn2C2(CCCCC2)[C@@H]2CCCC[C@@H]21 | i | ? | nt | -29.0% | nt | i
COc1ccc(/C=N\NC(=O)c2cc(O)c(O)c(O)c2)cc1COc1ccc(C(=O)OCC(C)C)cc1 | i | 20.6µM* | -21.3% | ? | -17.6% | i
Cc1sc(N=Nc2ccc(N(C)C)cc2)[n+]([O-])c1C | i | ? | ? | ? | -14.4% | i
CCOC(=O)c1c(C)[nH]c(C)c1S(=O)(=O)NCC(=O)N1CCN(c2ccccc2F)CC1 | i | -27.8% | nt | ? | nt | i
CCC(=O)N1CCc2cc(Br)cc(S(=O)(=O)CCC(=O)N3CCN(c4cc(C)ccc4C)CC3)c21 | i | 3.7% | nt | 17.1% | nt | i
O=C(Nc1ccc2c(c1)CCC2)c1ccc(F)c(S(=O)(=O)N2CCOCC2)c1 | ? | 23.1µM* | -14.8% | ? | -0.9% | 3.26µM*
Cc1cc(C)nc(N2CCC(C(=O)Nc3cccc(C(F)(F)F)c3)CC2)n1 | i | 23.1µM* | -18.1% | ? | -2.9% | i
COc1ccc(-c2csc(NC(=O)CCNC(=O)c3ccco3)n2)cc1OC | i | 16.4µM* | -10.5% | ? | 8.2% | i
O=C(Nc1cccc(Cl)c1)OCCOC(=O)Nc1cccc(Cl)c1 | i | 20.6µM* | 23.1µM* | ? | ? | i
CC1CCCCN1CCCNC(=O)c1[nH]c2ccccc2c1Sc1ccc(Cl)cc1 (centres undefined) | i | 13µM* | nt | 10.3µM* | nt | i
COc1cccc(CNS(=O)(=O)c2ccc3[nH]c4c(c3c2)CCCCC4)c1 | 20.6µM* | nt | nt | nt | nt | 20.6µM*
CCOc1ccc2oc(=O)cc(CN3CCN(c4ccc(OC)cc4)CC3)c2c1 | nt | 20.6µM* | nt | ? | nt | nt
CC(=O)c1ccc(S(=O)(=O)Nc2ccc(N3CCOCC3)cc2)cc1 | i | -17.7% | 1.4% | -2.4% | 3.6% | i
O=C(CSc1nc2ccc(Cl)cc2[nH]1)NC1CCCC1 | i | -29.8% | 11.8% | -16.4% | 6.1% | i
COC(=O)c1cccc(NC(=O)CSc2nnc(-c3ccco3)o2)c1 | i | 1.6% | 14.9% | -0.5% | 18.6% | ?
COc1ccc(CCNc2ccc(S(=O)(=O)N3CCCC3)cc2[N+](=O)[O-])cc1 | i | ? | -18.4% | 14.6µM* | -20.6% | ?
CCC1CN(CC(=O)NCc2ccc3c(c2)OCO3)Cc2ccc(Cl)cc2O1 (centres undefined) | nt | -36.0% | nt | 3.1%[9.04 µM] | nt | nt
COc1ccc(-c2ccc3c(N)c(C(=O)Nc4cccc(C)c4)sc3n2)cc1 | nt | ? | nt | 16.4µM* | nt | nt
O=C(CCCCCn1c(=O)[nH]c2ccccc2c1=O)NCCc1ccccc1 | i | 0.461µM* | nt | 0.291µM* | nt | i
Cc1nn(-c2ccccc2)c(OC(=O)C(C)(C)C)c1Sc1ccccc1 | nt | -20.1% | nt | -22.3% | nt | nt
COc1cccc(CNC(=O)c2ccc(F)c(S(=O)(=O)N3CCCCC3)c2)c1 | i | ? | -14.9% | -14.6% | 0.2% | ?
CC(=O)c1cccc(-c2ccnc3c2CC(C(=O)Nc2ccccc2)O3)c1 (centres undefined) | i | ? | 1.6% | 16.4µM* | -14.9% | 20.6µM*
Nc1nnc(SCC(=O)OCC(=O)c2ccccc2)s1 | i | -1.0% | 20.4% | 4.1% | 6.8% | ?
SMILES | KB-3-1 cytotox | TDP1 cell noCPT | HT1080 IDH1KD tx | DT40 TDP1 CPT | HT1080-NT tox | KB-V1 MDR tox
COc1ccc(C(=S)N2CCCC2)cc1OC | i | -4.4% | 7.2% | 2.0% | 8.3% | i
N/C(Cn1cncn1)=N\NC(=O)C(=O)Nc1cccc(C(F)(F)F)c1 | i | -2.0% | 9.6% | 21.4% | 10.5% | i
O=C(CSc1n[nH]c(-c2ccccc2Cl)n1)NCc1cccc(C(=O)O)c1 | i | 43.6% | 13.2% | 2.5% | 10.3% | i
CS(=O)(=O)c1cccc(C(=O)Nc2ccc3c(c2)OCCCO3)c1 | i | 15.9% | 13.3% | 4.0% | -2.0% | ?
CC(=O)Oc1ccc(/C=N\NC(=O)c2cc3c(ccc4ccccc43)o2)cc1 | i | ? | -0.2% | ? | -2.3% | i
CCC(C)[C@H]1CNCCN1CCC12CC3CC(CC(C3)C1)C2 (some centres undefined) | i | 11.6µM* | -12.1% | 25.9µM* | ? | i
COc1ccc(-n2c(=O)c3sc4ccccc4c3n(CC(=O)N3CCCC3)c2=O)cc1 | i | -26.5% | nt | -14.6% | nt | i
Cc1ccc(Cn2cnc3c(cnn3C(C)(C)C)c2=O)cc1 | i | 13µM* | -3.0% | 25.9µM* | ? | i
O=C(COC(=O)CNC(=O)C1CCCCC1)Nc1ccccc1OC(F)F | nt | 0.9% | -8.6% | ? | 4.0% | nt
COC(=O)c1c(NC(=S)NN2CCOCC2)sc2c1CCCC2 | i | 14.6µM* | 10.5% | ? | -0.3% | i
Cc1ccccc1NC(=O)CSc1nc2ccc(NC(=O)c3ccco3)cc2s1 | i | 20.6µM* | nt | 16.4µM* | nt | i
Cc1ccc2oc(C(=O)N3CCN(Cc4nccn4C)CC3)c(C)c2c1 | i | 9.4% | 5.7% | -9.9% | -0.7% | i
N#C/C(=C\c1ccc(Sc2ccc(Cl)cc2)o1)c1nc2ccccc2[nH]1 | i | 13µM* | -5.8% | 20.6µM* | -1.6% | 14.6µM*
COC(=O)C[C@@H]1C[C@@H]2c3cc(NS(=O)(=O)c4ccc(F)cc4)ccc3O[C@@H]2[C@@H](CO)O1 | i | ? | 4.1% | -26.5% | 3.9% | i
